{"source": "PubChem BioAssay AID1814", "about": "(Broad Institute, 2009)", "note": "About 22,000 (7.3%) of roughly 300,000 compounds were called active. Inconclusive results (about 2%) are left out. No stated cut-off is given here; in the data, active means activity score below about -60%; inconclusive means mostly about -28% to -61%; inactive means positive scores. This excerpt belongs to a sample that is enriched for actives."}
{"test": "Activators working through SNCA 5'UTR binding (MLPCN) (AID 1814)", "details": "alpha-synuclein 5'UTR reporter, activators screen; stronger effect = lower value; tested at 7.5 µM"}
{"compound": "O=C(COc1ccccc1)Nc1ccc(F)cc1", "activity score": "-69.2% (active)"}
{"compound": "COc1ccc(OCc2ccc(-c3nc4ccccc4c(=O)n3N)o2)cc1", "activity score": "-143% (active)"}
{"compound": "CCc1ccc(NC2Nc3cc(C)nn3S2)cc1", "note": "(stereo not given)", "activity score": "-79.3% (active)"}
{"compound": "CCN(CC)c1ccc(/C=N/NC(=O)c2cnccn2)c(O)c1", "activity score": "72.3% (inactive)"}
{"compound": "CSc1ccccc1NC(=O)c1ccc2c(c1)CCN2S(C)(=O)=O", "activity score": "-66.1% (active)"}
{"compound": "COc1ccccc1-c1nnc(SCC(=O)N2CC(C)CC(C)C2)o1", "note": "(stereo not given)", "activity score": "45.8% (inactive)"}
{"compound": "Cc1ccccc1-c1n[nH]c(=S)n1/N=C/c1ccc(-c2ccccc2Br)o1", "activity score": "57.9% (inactive)"}
{"compound": "Cc1ccc2cc(/C=N/Nc3ccc(C(=O)O)cc3)c(Cl)nc2c1", "activity score": "-167% (active)"}
{"compound": "CCCOc1ccc(-c2nc(N)n[nH]2)cc1", "activity score": "-93.7% (active)"}
{"compound": "CC(C)(C)c1ccc(OC2=CS(=O)(=O)c3ccccc32)cc1", "activity score": "-110% (active)"}
{"compound": "Cc1ccc(-n2nc3cc(Cl)c(NC(=O)c4ccco4)cc3n2)cc1", "activity score": "-179% (active)"}
{"compound": "Cc1ccc2nc(/C(C#N)=C\\c3ccc(OC(=O)c4cccs4)cc3)[nH]c2c1", "activity score": "-283% (active)"}
{"compound": "Cc1ccc2nc(-c3ccc(SCC(=O)Nc4cc(C)on4)nc3)[nH]c2c1", "activity score": "-160% (active)"}
{"compound": "c1ccc(CCc2nc(-c3ccncc3)no2)cc1", "activity score": "-99% (active)"}
{"compound": "O=C(Nc1cccnc1Cl)c1cc(-c2ccccc2O)on1", "activity score": "-179% (active)"}
{"compound": "COc1cc(/C=C(\\C#N)c2nc3ccccc3[nH]2)ccc1O", "activity score": "-152% (active)"}
{"compound": "COc1ccc(NC(=S)N2N=CCC2c2ccccc2)cc1", "note": "(stereo not given)", "activity score": "-137% (active)"}
{"compound": "CCOc1ccc(/C=N/NC(N)=S)cc1", "activity score": "-63.3% (active)"}
{"compound": "C/C(=N\\NC(=O)c1cccnc1)c1ccc(-c2ccccc2)cc1", "activity score": "-92.7% (active)"}
{"compound": "Cc1ccc(O)c(CNc2nc3ccccc3[nH]2)c1", "activity score": "-69.9% (active)"}
{"compound": "Cn1c(=O)n(C)c2cc(C(=O)Nc3ccc(Br)cc3)ccc21", "activity score": "-80.7% (active)"}
{"compound": "CSCCNC(=O)c1ccc2nc(Cc3ccccc3F)oc2c1", "activity score": "-130% (active)"}
{"compound": "c1c2c(cc3sc(N4CCCCC4)nc13)OCCO2", "activity score": "107% (inactive)"}
{"compound": "S=c1nc(C23CC4CC(CC(C4)C2)C3)nc2sccn12", "activity score": "-162% (active)"}
{"compound": "C/C(=C\\C(=O)c1ccccc1)Nc1cccc(O)c1", "activity score": "-246% (active)"}
{"compound": "COc1ccc(/C(N)=N/OC(=O)Cc2ccccc2)cc1", "activity score": "-125% (active)"}
{"compound": "COc1cccc(/C=C/C(=O)Nc2ccc3c(c2)OCCO3)c1", "activity score": "-94% (active)"}
{"compound": "N#C/C=C1\\Sc2ccccc2C(=O)N1CC(=O)N1CCN(S(=O)(=O)c2ccccc2)CC1", "activity score": "-152% (active)"}
{"compound": "O=C(Nc1ccccc1Cl)c1ccc2nsnc2c1", "activity score": "-133% (active)"}
{"compound": "CCOC(=O)c1c(C)[nH]c2c1-c1ccccc1C(=O)C2=O", "activity score": "99.5% (inactive)"}
{"compound": "CC(C)OC(=O)c1sc2nc3c(cc2c1N)C(=O)CCC3", "activity score": "-182% (active)"}
{"compound": "CCOC(=O)c1c(NC(=O)c2ccc(Br)o2)sc2c1CCCC2", "activity score": "-64.9% (active)"}
{"compound": "CC(=O)N(C)c1ccc(NC(=O)Nc2cccc3ccccc23)cc1", "activity score": "-70.7% (active)"}
{"compound": "O=C1N/C(=C/c2cccn2-c2ccccc2)C(=O)N1c1cccc(Cl)c1", "activity score": "-65.3% (active)"}
{"compound": "CCC(C)c1ccc(NC(=S)NCc2ccccn2)cc1", "note": "(stereo not given)", "activity score": "-123% (active)"}
{"compound": "Cc1nn(C)cc1CNC(=O)Nc1ccc(Cl)cc1", "activity score": "-69.4% (active)"}
{"compound": "COC(=O)c1ccc(NC(=O)c2ccco2)cc1", "activity score": "-107% (active)"}
{"compound": "NC(=O)COc1ccc(C23CC4CC(CC(C4)C2)C3)cc1", "activity score": "-101% (active)"}
{"compound": "CCOc1ccc(/C(O)=C2\\C(=O)C(=O)N(c3ccc(OC)cc3)C2c2ccccc2[N+](=O)[O-])cc1", "note": "(stereo not given)", "activity score": "-69.2% (active)"}
{"compound": "C/C(=C\\c1ccco1)CN1CCC(N2CCC(C(=O)N3CCOCC3)CC2)CC1", "activity score": "-135% (active)"}
{"compound": "O=C(Cn1c(=S)nc2ccccn21)N1CCc2ccccc2C1", "activity score": "-96.2% (active)"}
{"compound": "S=C(NCCc1ccccc1)Nc1ccccc1", "activity score": "-89.3% (active)"}
{"compound": "O=C(Nn1cnc2ccccc2c1=O)c1ccc(F)cc1Cl", "activity score": "-87.1% (active)"}
{"compound": "CCOC(=O)c1ccc(NC(=O)c2cccnc2)cc1", "activity score": "-77.6% (active)"}
{"compound": "CC(C)(C)NC(=O)Cn1nnc(-c2ccccc2Cl)n1", "activity score": "-117% (active)"}
{"compound": "Cc1ccc(-c2nc3ccccc3[nH]2)cc1N", "activity score": "-122% (active)"}
{"compound": "COc1ccc(C(=O)Nc2ccc(C3(C#N)CCCC3)cc2)cc1OC", "activity score": "-120% (active)"}
{"compound": "CCCn1c(C)cc(/C=C(\\C#N)C(=O)OCC(=O)Nc2cc(OC)c(OC)c(OC)c2)c1C", "activity score": "-103% (active)"}
{"compound": "COc1ccc(C2Nc3ccccc3C(=O)N2c2ccc(Cl)cc2)cc1Cn1cc([N+](=O)[O-])cn1", "note": "(stereo not given)", "activity score": "-111% (active)"}
{"compound": "N#Cc1cccc(NC(=O)COC(=O)c2ccccc2C(=O)c2ccc(Cl)c([N+](=O)[O-])c2)c1", "activity score": "-63.7% (active)"}
{"compound": "Cc1ccc(NC(=O)C2CC2c2ccccc2)cc1", "note": "(stereo not given)", "activity score": "-65.1% (active)"}
{"compound": "O=C(N/N=C/c1ccc(OCc2ccccc2)cc1)c1ccc(O)cc1", "activity score": "-70.7% (active)"}
{"compound": "COc1ccccc1NC(=O)C1=C(C)Nc2nc3ccccc3n2C1c1cccs1", "note": "(stereo not given)", "activity score": "106% (inactive)"}
{"compound": "O=C(c1ccco1)N1CCN(C(=O)c2cc(-c3ccccc3F)no2)CC1", "activity score": "-156% (active)"}
{"compound": "CS(=O)(=O)C1=NN2C(=N)/C(=C\\c3ccc(OCCOc4ccccc4)cc3)C(=O)N=C2S1", "activity score": "-73.6% (active)"}
{"compound": "O=C(Nc1cccc([N+](=O)[O-])c1)N1CCc2ccccc2C1", "activity score": "-99.5% (active)"}
{"compound": "O=C(c1cc(-c2ccccc2O)on1)N1CCCC1", "activity score": "-142% (active)"}
{"compound": "CSc1nsc(NC(=O)Nc2ccccc2)n1", "activity score": "-123% (active)"}
{"compound": "CCOC(=O)c1nn(-c2cccc(C)c2)cc1C(=O)c1ccccc1", "activity score": "-90.5% (active)"}
{"compound": "O=[N+]([O-])/C=C/c1ccc2c(ccn2Cc2ccccc2)c1", "activity score": "84.5% (inactive)"}
{"compound": "Cc1nc(-c2ccccc2)sc1C1(C)CC(c2cccnc2)=NO1", "note": "(stereo not given)", "activity score": "-91.2% (active)"}
{"compound": "CC1CCN(C(=S)c2ccc(-c3ccc(Cl)cc3Cl)o2)CC1", "activity score": "-91.3% (active)"}
{"compound": "Brc1ccccc1C1N=C(c2ccccc2)NO1", "note": "(stereo not given)", "activity score": "-157% (active)"}
{"compound": "COc1ccc(/C=N/Nc2nc3ccccc3c(=O)[nH]2)cc1", "activity score": "-125% (active)"}
{"compound": "CCOc1ccc(C2c3[nH]c4ccccc4c3CCN2Cc2cn(CC)nc2C)cc1", "note": "(stereo not given)", "activity score": "-101% (active)"}
{"compound": "C=CCn1c(=NC(=O)c2cccs2)sc2cc(NC(C)=O)ccc21", "activity score": "-164% (active)"}
{"compound": "Cc1nc2ccccc2cc1OCc1ccc(F)cc1", "activity score": "-71.1% (active)"}
{"compound": "O=C(Nc1ccc2oc(-c3ccccc3F)nc2c1)c1ccco1", "activity score": "-128% (active)"}
{"compound": "Cc1cc(C)c2nc(NC(=O)C3CCCO3)sc2c1", "note": "(stereo not given)", "activity score": "-107% (active)"}
{"compound": "COc1ccccc1-c1nnc(-c2ccc(F)cc2)o1", "activity score": "-122% (active)"}
{"compound": "CCC(=O)/C(=C(/O)c1ccccc1)c1nc2ccccc2[nH]1", "activity score": "-69% (active)"}
{"compound": "CCn1c2ccccc2c2cc(NC(=O)C/C(C)=N/NC(=O)c3ccccc3N)ccc21", "activity score": "-110% (active)"}
{"compound": "Nc1c(C(=O)NCc2ccccc2)sc2nc3c(cc12)C(=O)CCC3", "activity score": "-63.1% (active)"}
{"compound": "Cc1ccc(C(=O)NNc2ncnc3ccccc23)cc1", "activity score": "-131% (active)"}
{"compound": "Cc1ccc(NC(=O)Nc2ccccc2)c(Br)c1", "activity score": "-192% (active)"}
{"compound": "COc1ccc(NC(=O)CSc2nc(SC)ns2)c(OC)c1", "activity score": "-118% (active)"}
{"compound": "COc1ccc(-c2c(C#Cc3ccccc3)c3ccccc3n2C)cc1", "activity score": "-87.3% (active)"}
{"compound": "O=C(c1cc(-c2ccc(Cl)cc2)on1)N1CCN(c2ccccc2)CC1", "activity score": "-113% (active)"}
{"compound": "CC(C)(C)C(=O)CSc1nc2ccccc2o1", "activity score": "-109% (active)"}
{"compound": "COc1ccc(-c2csc(NC3OC(=O)c4ccccc43)n2)cc1", "note": "(stereo not given)", "activity score": "-114% (active)"}
{"compound": "COc1ccc2[nH]c(C(=O)Nc3ccccc3Cl)cc2c1", "activity score": "-132% (active)"}
{"compound": "Nc1ccccc1/C=N\\N=C/c1ccccc1N", "activity score": "-112% (active)"}
{"compound": "CC1(C)C=Cc2c(ccc3c2OC[C@@H](c2ccc(O)cc2O)C3)O1", "activity score": "-154% (active)"}
{"compound": "C=CCN(C(=O)Nc1ccc2c(c1)nc(C)n2C)c1ccccc1", "activity score": "-71.4% (active)"}
{"compound": "O=S(=O)(Nc1ccc2nc(-c3ccco3)[nH]c2c1)c1ccccc1", "activity score": "-181% (active)"}
{"compound": "CCc1ccc(NC(=O)N2CCc3ccccc3C2)cc1", "activity score": "-68.2% (active)"}
{"compound": "COc1ccc(Br)cc1C(=O)NC(=S)Nc1cc(-c2nc3ccccc3[nH]2)ccc1C", "activity score": "-86.2% (active)"}
{"compound": "O=[N+]([O-])c1ccccc1N/N=C1\\CCc2ccccc21", "activity score": "-187% (active)"}
{"compound": "CC(=O)Nc1ccc(-c2nc3ccccc3o2)cc1", "activity score": "-91.4% (active)"}
{"compound": "O=C(COc1ccc(Cl)cc1)Nc1ccccc1CO", "activity score": "-81.1% (active)"}
{"compound": "CC(C)c1ccc(C(=O)NCCCc2ccccc2)cc1", "activity score": "-150% (active)"}
{"compound": "CCOC(=O)N1CCN(S(=O)(=O)c2ccc(C(=O)Nc3ccc(F)cc3F)cc2)CC1", "activity score": "69.5% (inactive)"}
{"compound": "Cc1ccc(OCCCC(=O)N2CCOCC2)c(C)c1", "activity score": "-75.1% (active)"}
{"compound": "COc1ccc(S(=O)(=O)N2CCCC(C(=O)Nc3ccc(NC(=O)c4ccccn4)cc3)C2)cc1", "note": "(stereo not given)", "activity score": "-87.5% (active)"}
{"compound": "CC(C)(C)C(=O)c1cnc(Nc2ccccc2)s1", "activity score": "-123% (active)"}
{"compound": "CCn1nc(C)c(NC(=O)/C=C/c2ccc(OC)c(COc3ccc(Br)cc3)c2)c1C", "activity score": "61.8% (inactive)"}
{"compound": "O=C(Nc1ccc(C2CC2(Cl)Cl)cc1)c1cccc([N+](=O)[O-])c1", "note": "(stereo not given)", "activity score": "-92.3% (active)"}
{"compound": "O=C(NCCCN1CCOCC1)c1cc(-c2ccccc2F)no1", "activity score": "-121% (active)"}
{"compound": "c1csc(-c2nc(-c3ccncc3)no2)c1", "activity score": "-153% (active)"}
{"compound": "FC(F)(F)c1ccnc(Oc2ccc(C3=NCCS3)cc2)c1", "activity score": "-169% (active)"}
{"compound": "Cc1cccc(Nc2nc(-c3ccccc3)cs2)n1", "activity score": "-106% (active)"}
{"compound": "CCOc1ccc2c(c1)C(c1ccc(C)cc1)=NNC(c1ccc(C)cc1)=N2", "activity score": "-63.3% (active)"}
{"compound": "Cc1ccc(O)c(NC(=O)c2cc(-c3ccco3)on2)c1", "activity score": "-184% (active)"}
{"compound": "CC12CN3CCN(CC(C3)/C1=N\\NC(=O)c1ccccc1N)C2", "activity score": "-83.3% (active)"}
{"compound": "COc1ccc(OC)c(Nc2nc(-c3ccc(O)c(O)c3)cs2)c1", "activity score": "-158% (active)"}
